Reference: PubChem BioAssay (NCI)
About 83,000 compounds went through this panel and 20% of them were active in at least one assay; those are over-represented in the sample as a whole.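 For each line, cells grew in 96-well plates with the test compound present at a single concentration for 48 hours.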 Values without a mark were called inactive. Active and inactive are the calls of the source. The calls were made as follows: active = growth percent below 10; inactive = the rest.

System: HL-60(TB) leukemia
Experiment: NCI-60 one-dose screen, 48 h (100 = growth as untreated, 0 = no growth, -100 = all killed)
Conditions: 10 µM unless noted

Compound	growth
COc1ccc(/C=C/c2nc(Nc3ccc(S(=O)(=O)NC(C)=O)cc3)c3ccccc3n2)cc1	85.7%
CCN(CC)CC(O)c1cc(-c2ccc(Cl)cc2)nc2cc(Cl)ccc12 (centres undefined)	17.9%
C/C(=C\c1ccc2ccccc2c1)[N+](=O)[O-]	-25.7% (active)
COc1ccc(/C=N/NC(=O)c2cnn(CC(O)Cc3ccccc3)c2N)cc1OC1CCCC1 (centres undefined)	105%
COc1cc(C2c3cc4c(cc3C(OC(=O)C[n+]3ccccc3)C3COC(=O)C23)OCO4)cc(OC)c1OC (centres undefined)	-32.5% (active)
CCN(CC)c1ccc(/C=N/NC(=O)C[N+](C)(C)C)cc1	35.5%
O=C(CSc1nnc(-c2ccc(NC(=O)c3cccnc3)cc2)o1)Nc1cccc(Br)c1	96.1%
N#Cc1ccc(/C=C/c2cn(-c3ccccc3)nc2-c2cccc([N+](=O)[O-])c2)cc1	82.4%
COc1cc(C(=O)n2nc(N)c3c(C)cc(C)nc32)cc(OC)c1OC	21.6%
CCC(C)/C(=C\C#N)NCCCN/C(=C/C#N)C(C)CC (centres undefined)	64.6%
Cc1cc2ccccc2nc1-c1ccccc1F	97.4%
COc1cc(/C=C2\COc3ccc(-c4ccccc4)cc3C2=O)cc(OC)c1	42.9%
CC(CN1CCN(CC(C)Nc2ccnc3cc(Cl)ccc23)CC1)Nc1ccnc2cc(Cl)ccc12 (centres undefined)	19.8%
C[C@@H](CO)[C@@H]1CC[C@]2(C(=O)N3CCN(C)CC3)CC[C@]3(C)[C@H](CC[C@@H]4[C@@]5(C)CC[C@H](O)C(C)(C)[C@@H]5CC[C@]43C)[C@@H]12	-46.9% (active)
C=C1C(=O)O[C@H]2[C@H]1CC/C(COC(=O)CCCCCC(=O)OC/C1=C/CC[C@@]3(C)O[C@H]3[C@H]3OC(=O)C(=C)[C@@H]3CC1)=C\CC[C@@]1(C)O[C@@H]21	-30% (active)
CCCCC#Cc1c(I)n(C2OC(CO[Si](C)(C)C(C)(C)C)C3OC(C)(C)OC32)c(=O)[nH]c1=O (centres undefined)	-29.4% (active)
O=C(NC(CSSCC(NC(=O)OCc1ccccc1)C(=O)O)C(=O)O)OCc1ccccc1 (centres undefined)	14.3%
O=C(O)c1ccc(P(=O)(O)O)c([N+](=O)[O-])c1	100%
Cc1c(C(=O)Nc2nc(-c3ccccc3)cs2)nnn1-c1cccc2ccccc12	54.4% [50 µM]
CC(C)(C)c1cn2cccc(C(=O)N3CCN(CC(=O)Nc4ccc(Cl)cc4C(=O)c4ccccc4Cl)CC3)c2n1	-32.4% (active)

Compound	growth
CSc1nc(N)c(N=Nc2ccc(S(=O)(=O)Nc3nnc(C)s3)cc2)c(=O)[nH]1	90.4%
COc1ccc2oc(=O)cc(CN3C(=O)S/C(=C\c4ccc(Cl)cc4)C3=O)c2c1	89.5%
C=C(C)CCC(C)N1CCC(N2CCC(C(=O)NCCc3ccccc3)CC2)CC1 (centres undefined)	27.4%
Clc1nc(N2CCC[N+]3(CC2)CC[N+]2(CCCNCC2)CC3)nc(N2CCC[N+]3(CC2)CC[N+]2(CCCNCC2)CC3)n1 (centres undefined)	97%
Nc1nc(OCc2ccccc2)c2[nH]cnc2n1	62.7%
Cc1cc2c(C(=O)NCC#N)cccc2n1-c1nc2c(c(NCc3ccccc3)n1)CCCC2	-23.5% (active)
C/C(=N\NC(=O)CSc1nc2ccccc2c(=O)n1CCc1ccc(S(N)(=O)=O)cc1)c1ccc(Br)cc1	66.3%
COc1cc2c(cc1OC)-c1cc(OC)c(OC)cc1C(CN(C)C)C2 (centres undefined)	69.8% [100 µM]
CN(C)c1ccc2nc3ccc(=[N+](C)C)cc-3oc2c1	-21% (active)
CC(=O)/C(=C/c1ccc([N+](=O)[O-])cc1)C(=O)c1ccccc1	41.9%
COc1cc(C)cc2oc3oc(=N)c(C(=O)c4ccccc4)cc3c(=O)c12	112%
C=C[C@@H]1C[C@@H]2Cc3c(C)cc(C)cc3N1O2	0.0364% (active)
CC(CC(CCC(=O)O)(c1ccccc1)c1ccccc1)N(C)C (centres undefined)	109%
CNC(=O)c1cc(Oc2ccc3c(c2)sc2nc(-c4ccc(N)cc4)cn23)ccn1	2.04% (active)
CCOC(=O)C1=C(C)n2nc(CC#N)c(C#N)c2NC1c1ccc(CC)cc1 (centres undefined)	115%
N#C/C(=C\c1cc(O)c(O)c(O)c1)C(N)=O	69.5%
CCCN(CCC)CC(O)COc1ccccc1C(=O)Nc1ccccc1 (centres undefined)	17.3%
O=C(CCl)Nc1cc(O)c2c(c1)C(=O)c1cccc(O)c1C2=O	-44.4% (active)
CCCCCC(CCC)COC(=O)c1ccc(OC)cc1 (centres undefined)	90.5%
